A selection: hits, their analogues and other compounds. The true share with any hit is near 1.2%.
MazEF act: activators of E. coli MazEF toxin-antitoxin RNase | P0AE70 | FAM/BHQ RNA-DNA oligo cleavage fluorescence, 5 h | activation, % at 20 µM | 350,000 tested, 0.32% active; in the data active = activation above about 50%
Target sequence (P0AE70 whole entry, looked up): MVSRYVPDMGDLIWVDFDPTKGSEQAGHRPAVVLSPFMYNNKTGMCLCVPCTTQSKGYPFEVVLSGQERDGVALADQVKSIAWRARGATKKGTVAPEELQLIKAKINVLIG
BJeLR viability: BJeLR cell viability loss; BJeLR (HRASV12) viability, CellTiter-Glo ATP luminescence, 48 h; inhibition, % (test concentration not listed); 300,000 tested, 0.17% active; AID 1554; in the data active = inhibition above about 50%
SSB-PriA inh: blocks PriA binding to SSB C-terminal tail; AID 1272365; inhibition, % at 33 µM; 430,000 tested, 0.6% active; AlphaScreen SSBct-PriA binding, biotinylated peptide; in the data active = inhibition mostly above about 37%, no sharp cut-off; inactive = mostly below about 20%;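 note: plate controls were negative control peptide for no effect and reference peptide for full effect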
ugtP null kill: kills S. aureus RN4220 lacking UgtP; AID 1259309; growth inhibition, % (no concentration beside the values); 330,000 tested, 0.54% active; S. aureus RN4220 ugtP deletion, OD600 growth, 16 h; in the data active = growth inhibition above about 68%;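 note: plate controls were untreated wells for no effect and antibiotic for full effect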
RN4220 kill: S. aureus RN4220 growth inhibition; inhibition, % (test concentration not listed); AID 1259311; 330,000 tested, 0.33% active; OD600, 16 h; in the data active = inhibition above about 85%;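 note: plate controls were untreated cells for no effect and reference antibiotic for full effect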
The depositor's hits bear a star; · = no result given; + = active, no number; ! = not confirmed by another sample.

SMILES	MazEF act	BJeLR viability	SSB-PriA inh	ugtP null kill	RN4220 kill
N=c1c2c(-c3ccccc3)c(-c3ccccc3)n(Cc3ccccc3)c2ncn1CCO	31.4	-11.3	11.4	90.7*	-3.0
Cc1ccccc1N=Nc1ccc(O)c2ncccc12	7.7	65.9*	56.9	24.3	41.5
COc1ccc(CNC(=O)C(C#N)c2nc3ccccc3nc2N2CCCC2)cc1 (stereo unspecified)	+	-8.6	-13.2	·	·
Cc1ccccc1C(=O)N1CCN(CCNC(=O)C(=O)Nc2ccc(Br)cc2)CC1	7.2	-2.5	39.0*	-1.3	-0.9
CCCc1nc2ccccc2c(C(=O)O)c1CC	7.3	13.5	-6.4	5.1	1.5
O=C(N/N=C/c1cc2c3c(c1O)CCCN3CCC2)c1ccccc1O	-32.1	53.3*	·	·	·
CCCc1nc(SCC(N)=O)[nH]c(=O)c1CC	-2.9	-7.4	-11.8	1.4	2.6
CCCn1c(-c2cccs2)nc2c1c(=O)[nH]c(=O)n2Cc1ccccc1	83.1*	-2.2	-10.1	-4.3	7.1
CCOc1cc(C=O)c(Br)cc1OC1CCCC1	-7.4	0.8	-37.2	87.2*	-9.0
COCCN1C(=O)C(=O)C(=C(O)c2cccc(OC)c2)C1c1ccc(C)o1 (stereo unspecified)	·	·	-4.7	·	·
O=S(=O)(c1ccc(F)cc1)N1CCN(c2ccc(-c3cccs3)nn2)CC1	·	·	0.0	·	·
COc1ccc2c(c1)c1nc3ccccc3nc1n2CCCN1C(=O)c2ccccc2C1=O	698.3*	-18.0	8.0	1.0	1.8
Cc1ccc(-c2cc(C#N)c(=O)n(Cc3c(Cl)cccc3Cl)c2)cc1	58.3*	5.4	-23.2	1.5	10.7
COc1ccc(CC2C(=O)OC(C)(C)OC2=O)c(Cl)c1OC	-4.2	-2.8	10.9	13.0	3.0
Cc1ccc(C2(COC(=O)C(C)C)CO2)c(OC(=O)C(C)C)c1 (stereo unspecified)	-7.4	4.5	-2.2	·	·
CCCCCCCCCCC(=O)NNC(=O)c1c(O)c2ccccc2n(CC)c1=O	·	-0.6	·	98.8*	96.9*
CCOc1ccc(-n2ccnc2SCC(=O)N2CCCc3ccccc32)cc1	-0.7	-26.5	25.3	7.8	7.0
c1ccc(Nc2cccc(Nc3ccccc3)c2)cc1	-7.8	-13.0	66.0*	-21.1	-16.3
Cc1ccc(C(=O)NCC(=O)Nc2ccccc2C)o1	9.0	·	·	·	·
Nc1cccc(Nc2ccccc2)c1	9.2	8.5	10.6	-11.6	9.3
CCOC(=O)C1CCN(c2nc3ccccc3nc2C(C#N)C(=O)OC(C)C)CC1 (stereo unspecified)	351.3*	-0.9	-14.2	-3.6	1.7
O=C(Nc1nc(-c2ccccn2)cs1)C1CCCCN1S(=O)(=O)c1cccs1 (stereo unspecified)	·	·	104.0*	·	·
O=[N+]([O-])c1cccc2nc(-c3ccccc3)c(-c3ccccc3)nc12	-20.5	8.9	4.5	96.9*	3.2
CCc1cc2c(N3CCC(C(=O)O)CC3)nc(C)nc2s1	·	·	-1.0	·	·
O=S(=O)(Nc1ccc(F)c(Cl)c1)c1cccc(F)c1	·	·	-16.0	·	·
SMILES	MazEF act	BJeLR viability	SSB-PriA inh	ugtP null kill	RN4220 kill
CCCS(=O)(=O)N1CCN(c2ncnc3c2nnn3-c2cccc(OC)c2)CC1	·	·	-5.0	·	·
COC(=O)CSc1cccc2cccnc12	·	·	37.9	·	·
C#CCN1C(=O)S/C(=C\c2ccc(N3CCOCC3)cc2C)C1=O	310.0*	-3.4	-8.6	3.9	9.0
C=CCn1c(=N)c(S(=O)(=O)c2ccc(C)c(C)c2)cc2c(=O)n3ccccc3nc21	183.4*	-3.4	9.8	3.5	0.4
O=Nc1c(O)c2ccccc2c2ccccc12	7.5	2.2	29.2	99.2*	99.6*
C[C@@H]1C[C@H]2OC(=O)C3(CO3)[C@H]2[C@H](O)[C@]2(C)C(=O)C3OC3[C@@H]12 (stereo partly specified)	·	72.9*	·	·	·
O=C(NC(=S)Nc1ccc(Oc2ccccc2)cc1)c1ccc(Cl)cc1	-1.4	-9.0	0.3	98.3*	-6.7
CN(C)C(=S)Nc1ccc2nc(-c3ccccn3)c(-c3ccccn3)nc2c1	·	·	34.6	·	·
COC(=O)[C@]1(C)N[C@H](CN(C)S(=O)(=O)c2ccccc2)[C@@H]2C(=O)N(C)C(=O)[C@@H]21	2.2	·	1.7	6.6	5.8
CC1CC(C)(C)NC(C)c2ccccc21 (stereo unspecified)	7.6	1.9	-7.0	13.8	0.3
Cn1cccc1Cc1nnc(SCC(=O)Nc2ccc3c(c2)OCCO3)n1-c1ccc(Cl)cc1	·	·	80.1*	·	·
CCN(Cc1ccccc1)c1ccc(C=NN2CCOCC2)cc1	·	·	47.2*	4.1	3.0
CCN1C(=O)c2cccc3c(S(=O)(=O)Nc4nc(C)cs4)ccc1c23	3.9	4.6	-8.0	95.4*	28.0
N=c1c(S(=O)(=O)c2ccc(Cl)cc2)cc2c(=O)n3ccccc3nc2n1Cc1cccnc1	81.4*	-9.1	-0.7	4.9	1.8
COC(=O)c1c(-c2ccc(N(C)C)cc2)sc2ccc(OC)cc12	5.8	·	-41.7	8.2	4.5
O=C(CSc1ccc(-c2ccccn2)nn1)N1CCCc2ccccc21	-0.1	3.6	62.2*!	2.6	9.7
COc1cccc2sc(N(CCCN(C)C)C(=O)c3ccc(S(=O)(=O)N4CCc5ccccc5C4)cc3)nc12	-28.3	1.1	14.6	6.6	-1.3
CC1=C(C(=O)Nc2ccc(C)cc2C)C(/C=C/c2ccccc2)n2ncnc2N1 (stereo unspecified)	·	·	1.0	·	·
COC(=O)c1cc(NS(=O)(=O)c2ccc(N3CCCCC3)c([N+](=O)[O-])c2)cc(C(=O)OC)c1	-9.2	-5.7	28.5	0.6	6.8
COc1ccc(CNC(=O)c2cc3c(=O)n4ccccc4nc3n(Cc3cccnc3)c2=N)cc1	556.7*	2.0	3.3	4.3	2.3
CCc1cc(=O)[nH]c(SCC(=O)N2CCCC2)n1	-0.9	-1.0	-15.8	-0.3	-0.6
Cc1ccc(C)c(NC(=O)CCCn2nc(-c3ccc(F)cc3)ccc2=O)c1	·	·	-2.0	·	·
COC(=O)CCC(=O)Nc1ccc(Cl)c(Cl)c1	7.3	-5.2	-1.0	8.4	1.3
CCCn1c(=O)c(C(=O)NNC(=O)c2ccc(Cl)cc2Cl)c(O)c2ccccc21	-0.8	4.5	-19.6	2.7	29.7
O=c1c(-c2nc3ccccc3s2)cccn1Cc1ccccc1	7.6	2.8	-81.4	9.1	-2.6
SMILES	MazEF act	BJeLR viability	SSB-PriA inh	ugtP null kill	RN4220 kill
c1ccc(-c2c(-c3ccccc3)n(Cc3ccco3)c3ncnc(NCCCn4ccnc4)c23)cc1	1.8	-6.6	51.6*	30.3	18.4
CCNc1nc(NC(C)C)nc(NS(=O)(=O)c2ccc(N)cc2)n1	2.4	-1.1	0.6	12.0	3.4
CCOc1ccc(S(=O)(=O)N2CCCC(C(=O)NCc3ccncc3)C2)cc1C (stereo unspecified)	3.3	-1.1	5.7	3.5	3.8
CC1(C)CC2CC(C)(CN2S(=O)(=O)c2ccc(C(=O)Nc3nc(-c4nc5ccccc5s4)cs3)cc2)C1 (stereo unspecified)	·	·	-17.0	·	·
Cn1c(CNC(=O)c2ccc(F)cc2)nc2ccccc21	6.3	-2.9	-4.6	3.4	4.2
COc1ccccc1-n1cnnc1SCC(=O)Nc1cc(C)on1	-8.4	-12.9	7.5	1.9	1.0
C=CCn1c(COc2ccccc2C)nc2ccccc21	·	·	-13.0	·	·
Cc1ccc(-c2nnc(SCC(=O)Nc3ccccc3F)o2)cc1	-7.8	55.9*	-8.6	10.2	4.5
O=C(CCS(=O)(=O)c1ccccc1)N1CCC(COCc2ccc(F)cc2)CC1	·	·	-17.0	·	·
Cc1ccc(NC2=Nc3ccccc3N3C2=Nc2c(c(C)nn2-c2ccccc2)C3c2ccc(O)c(O)c2)cc1 (stereo unspecified)	1.6	·	3.7	98.2*	68.8
CCN1C(=O)c2cccc3c(NC(=O)c4cc5cc([N+](=O)[O-])ccc5s4)ccc1c23	·	·	-12.0	·	·
O=C(Nc1nc(-c2ccccn2)cs1)c1ccccc1[N+](=O)[O-]	·	·	105.0*	·	·

Assay outcomes (PubChem)
